# Rows were chosen to be rich in hits. Some 14% of all compounds tested hit in one or more screens of this group.
# HCMV inh: blocks human cytomegalovirus replication; activity change, negative = inhibition, % at 57.5 µM; actives 4.5% (n = 410,000); AID 1259415; HFF cells, HCMV-luciferase reporter, 72 h; stronger effect = lower value; in the data active means activity change below about -60%; inconclusive means no clear call, values can overlap the other calls; inactive means above about -39%
#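 Inhibition of viral replication was scored as loss of reporter luminescence in HFFs infected with HCMV-luciferase (MOI 1 PFU/cell) for 72 h; compounds tested at 2 doses, normalized to buffer and Salinomycin controls.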
# Pf growth 48h: P. falciparum growth inhibition at 48 hours (one generation); P. falciparum luciferase growth in erythrocytes, 48 h; Potency, µM (highest dose often 28.7 µM), without a hit: at the highest dose activity change, negative = inhibition, hits mostly inhibitors; actives 5.9% (n = 310,000); AID 504832; further: potency means the concentration at half of the fitted maximal effect
#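 Here the parasites carry a stable luciferase gene and grow inside erythrocytes in Albumax-based RPMI medium with compound for one erythrocytic cycle. Activity is scored as loss of luminescent signal.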
# Lassa entry inh: Lassa virus entry inhibition | Lassa virus pseudotype entry inhibition, cell reporter | Potency, µM (doses to about 37.9 µM), for inactives: at the top dose activity change, negative = inhibition, hits mostly inhibitors | actives 1.2% (n = 300,000) | AID 540256; calls by dose curve; tested in HEK293 cells; further: potency means the concentration at half of the fitted maximal effect; nearly all actives have a fitted effect of over 50% in size
# HCV inhibitor: blocks hepatitis C virus; Huh7.5.1 HCVcc-Cre infection, luciferase reporter, 44 h; Potency, µM (highest dose often 41.8 µM), for inactives: at the highest dose activity change, negative = inhibition, hits mostly inhibitors; actives 3.4% (n = 340,000); further: potency means the concentration at half of the fitted maximal effect
#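 Antiviral activity was scored by luciferase reporter output from cells infected with HCVcc-Cre (~0.5 moi) in presence of compound, 44 h infection period, cells seeded 1,000/well 4 h prior.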
# Pf growth 96h: inhibits malaria parasite growth, 96 h; P. falciparum luciferase reporter growth, 96 h; Potency, µM (series often up to 28.7 µM), for the others: at the highest dose activity change, negative = inhibition, most hits filed as inhibitors; actives 6.9% (n = 320,000); further: potency means the concentration at half of the fitted maximal effect
#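 96 h incubation, 37 C, 5% CO2, of luciferase-reporter P. falciparum-infected RBCs (2% hematocrit, 0.05% parasitemia final) with test compounds; endpoint luminescence.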
# Marburg entry inh: Marburg virus entry inhibition; actives 1.8% (n = 300,000); Potency, µM (top dose mostly 37.8 µM), inactives show at the top dose activity change, negative = inhibition, hits mostly inhibitors; Marburg virus pseudotyped entry inhibition, cell reporter; calls by dose curve; tested in HEK293 cells; further: potency means the concentration at half of the fitted maximal effect
# * hit, by the source's call; ? = inconclusive; . = no result shown; [ ] = remark or other dose. Unless noted, the call rests on the fitted dose curve; in most records, active means well fitted inhibition curve with a large enough effect; inconclusive means small, poorly fitted or top-dose-only effect, or another doubt; inactive means no such curve, though single readings can be large or run the other way. On the % scale 0 is the no-effect control and ±100 the full control effect.
SMILES,HCMV inh,Pf growth 48h,Lassa entry inh,HCV inhibitor,Pf growth 96h,Marburg entry inh
C[C@H](CO)N1C[C@H](C)[C@@H](CN(C)C(=O)Nc2ccccc2F)OCc2cnnn2CCCC1=O,4.0,.,.,.,.,.
Cc1ccc(Cn2cnc3nc4c(cc3c2=O)CC(C)CC4)cc1 (stereo not drawn),91.4,.,19.9%[46.1 µM],.,.,.
CN1OC[C@@H]2CN[C@H](c3cccc(-c4ccccc4)c3)C[C@@H]21,-25.8,.,.,?,.,.
COc1ccc(NS(=O)(=O)c2cccc(C(=O)NNC(=O)c3ccc(C)o3)c2)cc1,-32.1,-18.1%,.,-6.1%,-17.0%,.
O=C(CSc1nnc(Nc2ccccc2)s1)NCc1cccs1,-0.6,0.3%,-6.8%,11.2%,11.7µM*,4.6%
Cc1cccc(N2CCN(c3ccc4cc(S(=O)(=O)N5CCCCC5)ccc4n3)CC2)c1C,?,11.7µM*,-11.6%[46.1 µM],9.1%,?,27.5%[46.1 µM]
O=C(NCc1ccccc1Cl)c1ccc2c(c1)NC(=O)C(CS(=O)(=O)Cc1ccc(Cl)cc1)N2 (stereo not drawn),-9.4,.,3.8%[46.1 µM],.,.,.
Cc1ccc(S(=O)(=O)N2CCOCC2)cc1C(=O)N1CCCC1,-26.4,12.2%,2.2%[46.1 µM],?,31.4%,-4.6%[46.1 µM]
COc1ccc2c3c(n(C)c2c1)[C@H](CO)N(C(C)=O)CC31CCN(C(=O)C2CCOCC2)CC1,36.0,.,.,.,.,.
CCN(c1ccccc1)S(=O)(=O)c1cccc(C(=O)Nc2ccc(C)cn2)c1,.,8.28µM*,.,?,9.28µM*,.
COc1ccc(C(c2nnnn2C2CCCC2)N2CCc3ccccc3C2)cc1OC (stereo not drawn),?,3.7µM*,?,-11.0%,34.8%,-12.8%
O=C(Nc1cc(S(=O)(=O)N2CCOCC2)ccc1N1CCOCC1)c1ccccc1Cl,-13.8,.,-21.4%,-14.5%,.,12.1%
CCN(CC)S(=O)(=O)c1cc(C(=O)Nc2ccc(Cl)cn2)ccc1C,40.6,124.1%,?,15.8µM*,.,?
NS(=O)(=O)c1ccc(N=Nc2c(O)[nH]c3ccc(Cl)cc23)cc1,.,.,2.81µM*,.,.,.
O=C1/C(=C/c2cccnc2)CCC/C1=C\c1cccnc1,-101.3*,10.4µM*,7.08µM*,?,13.1µM*,?
O=C(COC(=O)c1ccc(Cl)c(S(=O)(=O)N2CCCCC2)c1)NC1CCCCC1,-11.4,.,.,.,.,.
Cc1cc(C)cc(OCC(=O)OCC(=O)Nc2c(C)n(C)n(-c3ccccc3)c2=O)c1,16.2,11.0%,10.7%,1µM*,12.3%,19.6%[46.1 µM]
Cc1cccc(C)c1N(CC(O)Cn1c2ccccc2c2ccccc21)S(C)(=O)=O (stereo not drawn),-33.0,?,-27.6%[14.3 µM],?,.,?
CCc1nc2c(OCc3ccc(F)c(F)c3)cccn2c1N(C)C(=O)c1ccc(C)cc1,21.1,.,.,.,.,.
COc1ccc(NC(=O)C2(C)CCCN(C(C)=O)C2)cc1F (stereo not drawn),31.6,.,.,.,.,.
O=C(N/N=C/c1sc(=O)n(-c2ccccc2)c1Cl)c1ccncc1,-85.7*,?,3.0%,?,?,?
COC(=O)C1=C(C)N(Cc2ccccc2C(F)(F)F)C(=NCc2ccc(C(F)(F)F)cc2)NC1CCc1ccccc1 (stereo not drawn),38.4,.,.,.,.,.
O=C(O)c1cccc(-c2ccc3c(c2)OCO3)c1,-20.4,6.6%,.,15.4%,3.7µM*,.
Cc1[nH]nc2c(=S)[nH]c(=O)[nH]c12,-3.4,.,.,.,.,.
CC(=O)Nc1ccc(/C(C)=N\NC(=O)c2ccc(-c3ccccc3)cc2)cc1,.,0.657µM*,.,.,?,.
O=C(NCCCNCCCNC(=O)c1ccc(/C=N/O)nc1)c1ccc(/C=N/O)nc1,16.7,9.28µM*,.,14.2%,2.62µM*,.
Cc1cc(N2CCN(c3cccc(C)c3C)CC2)n2cnnc2n1,-18.3,.,-29.1%[46.1 µM],.,.,?
COc1ccc(-c2nc3sc(CCNC(=O)C(=O)Nc4c(C)cccc4C)c(C)n3n2)cc1,2.6,.,?,.,.,.
Cc1ccc(-c2csc(N(CCCN(C)C)C(=O)c3ccco3)n2)cc1,-12.6,-21.6%,-10.4%,?,11.1%,?

# Screening data deposited in PubChem BioAssay by National Center for Advancing Translational Sciences (NCATS).
